# Key:
# Experiment in all cases: DAPPL (digital affinity profiling via proximity ligation, sequencing); 10 mM Tris-HCl pH 7.5, 50 mM NaCl, 1 mM DTT, 4% glycerol, room temperature, 30 min; GST-TFs on glutathione beads, 16-mer random dsDNA library, 0.1% formaldehyde crosslink after washing; high values mean tight binding
# Details in all cases: protein: recombinant; tags: N-terminal GST; dsDNA, one strand shown
# FEV = molecular target: T1, FEV (Homo sapiens, UniProt Q99581 1-238)
# T1 sequence: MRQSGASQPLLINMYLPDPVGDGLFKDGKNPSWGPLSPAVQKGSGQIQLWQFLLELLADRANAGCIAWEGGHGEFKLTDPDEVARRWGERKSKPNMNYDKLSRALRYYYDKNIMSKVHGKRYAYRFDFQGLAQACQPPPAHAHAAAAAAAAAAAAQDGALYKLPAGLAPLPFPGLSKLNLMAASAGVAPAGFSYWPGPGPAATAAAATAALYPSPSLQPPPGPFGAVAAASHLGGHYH
# Outline: (§1)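 A tag-only sample was pooled with DNA-barcoded human transcription factors that had been expressed in yeast as GST fusions and captured on glutathione beads. The pools were incubated for 30 min at room temperature with 200 nmole of a random double-stranded 16-mer DNA library in Tris/NaCl/DTT/glycerol buffer, then washed, crosslinked with 0.1% formaldehyde, proximity-ligated (BsaI/T4 ligase, 1 h, 37 °C), PCR-amplified and sequenced on an Illumina NextSeq500. Binding signal is each hexamer's read frequency for a factor divided by its frequency for the tag-only sample.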
# ETV5 = ETV5 (Homo sapiens, UniProt P41161 1-510)
# Outline: as §1
# SPIC = molecular target: T2, SPIC (Homo sapiens, UniProt Q8N5J4 1-248)
# T2 sequence: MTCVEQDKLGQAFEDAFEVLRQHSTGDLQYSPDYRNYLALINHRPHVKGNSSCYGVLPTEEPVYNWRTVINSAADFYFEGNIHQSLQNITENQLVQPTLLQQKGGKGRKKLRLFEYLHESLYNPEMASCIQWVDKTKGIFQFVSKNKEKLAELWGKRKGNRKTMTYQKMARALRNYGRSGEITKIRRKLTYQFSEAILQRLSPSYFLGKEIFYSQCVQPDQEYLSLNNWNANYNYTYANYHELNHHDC
# Outline: as §1
# ELF4 = ELF4 (Homo sapiens, UniProt Q99607 1-663)
# Outline: as §1
# ELK4 = molecular target: T3, ELK4 (Homo sapiens, UniProt P28324-2 1-405)
# T3 sequence: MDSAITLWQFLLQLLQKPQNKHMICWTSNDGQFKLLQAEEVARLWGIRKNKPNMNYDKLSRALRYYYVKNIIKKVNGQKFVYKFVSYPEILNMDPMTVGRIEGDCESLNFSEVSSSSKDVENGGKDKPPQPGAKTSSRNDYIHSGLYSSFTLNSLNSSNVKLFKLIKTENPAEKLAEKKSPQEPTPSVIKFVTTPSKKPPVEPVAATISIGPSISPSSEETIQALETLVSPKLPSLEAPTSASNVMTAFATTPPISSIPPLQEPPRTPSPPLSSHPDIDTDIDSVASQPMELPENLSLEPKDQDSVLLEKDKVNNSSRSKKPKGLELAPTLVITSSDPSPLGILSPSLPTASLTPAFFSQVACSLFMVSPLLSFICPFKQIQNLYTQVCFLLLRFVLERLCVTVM
# Outline: as §1
# ETV2 = molecular target: T4, ETV2 (Homo sapiens, UniProt O00321 1-342)
# T4 sequence: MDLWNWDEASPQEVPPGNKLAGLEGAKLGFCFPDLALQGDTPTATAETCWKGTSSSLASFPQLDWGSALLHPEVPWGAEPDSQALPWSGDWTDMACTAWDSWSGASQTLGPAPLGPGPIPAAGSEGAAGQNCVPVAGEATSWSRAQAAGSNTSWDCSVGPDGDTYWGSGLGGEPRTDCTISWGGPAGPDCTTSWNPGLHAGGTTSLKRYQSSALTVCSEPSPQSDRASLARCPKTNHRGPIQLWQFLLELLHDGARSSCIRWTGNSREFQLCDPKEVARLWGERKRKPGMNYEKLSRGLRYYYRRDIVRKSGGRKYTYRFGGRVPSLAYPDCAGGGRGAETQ
# Outline: as §1
# ELF3 = molecular target: T5, ELF3 (Homo sapiens, UniProt P78545 1-371)
# T5 sequence: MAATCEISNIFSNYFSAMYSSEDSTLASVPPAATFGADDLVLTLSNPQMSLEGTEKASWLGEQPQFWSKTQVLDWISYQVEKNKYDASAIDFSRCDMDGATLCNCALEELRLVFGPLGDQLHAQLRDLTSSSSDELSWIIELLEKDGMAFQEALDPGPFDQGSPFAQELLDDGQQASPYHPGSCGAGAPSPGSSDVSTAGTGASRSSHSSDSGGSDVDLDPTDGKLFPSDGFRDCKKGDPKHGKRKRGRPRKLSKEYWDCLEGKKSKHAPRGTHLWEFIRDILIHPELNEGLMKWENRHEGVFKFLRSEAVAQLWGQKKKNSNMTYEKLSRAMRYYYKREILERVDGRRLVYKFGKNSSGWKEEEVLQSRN
# Outline: as §1
# ETV1 = ETV1 (Homo sapiens, UniProt P50549 1-477)
# Outline: as §1
# ERF = molecular target: T6, ERF (Homo sapiens, UniProt P50548 1-548)
# T6 sequence: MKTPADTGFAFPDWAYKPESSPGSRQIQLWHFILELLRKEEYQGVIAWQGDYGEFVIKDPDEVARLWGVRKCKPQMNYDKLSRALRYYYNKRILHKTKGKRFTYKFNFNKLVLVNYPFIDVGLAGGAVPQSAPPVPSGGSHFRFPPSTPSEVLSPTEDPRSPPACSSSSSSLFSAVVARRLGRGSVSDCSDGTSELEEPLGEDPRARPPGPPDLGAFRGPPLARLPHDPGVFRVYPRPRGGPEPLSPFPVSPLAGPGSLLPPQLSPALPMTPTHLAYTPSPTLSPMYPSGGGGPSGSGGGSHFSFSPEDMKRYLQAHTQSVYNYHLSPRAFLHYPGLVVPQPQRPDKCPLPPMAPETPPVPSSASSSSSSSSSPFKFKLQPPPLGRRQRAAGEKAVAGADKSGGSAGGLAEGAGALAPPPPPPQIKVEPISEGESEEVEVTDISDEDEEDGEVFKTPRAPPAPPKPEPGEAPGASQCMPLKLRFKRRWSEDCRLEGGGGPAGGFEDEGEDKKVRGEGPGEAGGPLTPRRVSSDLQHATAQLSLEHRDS
# Outline: as §1
# ETV3L = molecular target: T7, ETV3L (Homo sapiens, UniProt Q6ZN32 1-361)
# T7 sequence: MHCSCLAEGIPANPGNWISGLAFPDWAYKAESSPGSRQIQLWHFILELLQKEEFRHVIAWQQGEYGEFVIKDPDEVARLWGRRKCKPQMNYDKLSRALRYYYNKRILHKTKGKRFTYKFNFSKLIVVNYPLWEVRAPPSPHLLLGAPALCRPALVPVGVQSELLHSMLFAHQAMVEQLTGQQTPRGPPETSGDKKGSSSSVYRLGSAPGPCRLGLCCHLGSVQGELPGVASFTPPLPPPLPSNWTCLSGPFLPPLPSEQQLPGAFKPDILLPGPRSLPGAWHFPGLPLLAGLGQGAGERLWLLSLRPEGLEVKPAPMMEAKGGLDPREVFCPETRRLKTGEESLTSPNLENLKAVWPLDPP
# Outline: as §1
# ETS2 = molecular target: T8, ETS2 (Homo sapiens, UniProt P15036 1-469)
# T8 sequence: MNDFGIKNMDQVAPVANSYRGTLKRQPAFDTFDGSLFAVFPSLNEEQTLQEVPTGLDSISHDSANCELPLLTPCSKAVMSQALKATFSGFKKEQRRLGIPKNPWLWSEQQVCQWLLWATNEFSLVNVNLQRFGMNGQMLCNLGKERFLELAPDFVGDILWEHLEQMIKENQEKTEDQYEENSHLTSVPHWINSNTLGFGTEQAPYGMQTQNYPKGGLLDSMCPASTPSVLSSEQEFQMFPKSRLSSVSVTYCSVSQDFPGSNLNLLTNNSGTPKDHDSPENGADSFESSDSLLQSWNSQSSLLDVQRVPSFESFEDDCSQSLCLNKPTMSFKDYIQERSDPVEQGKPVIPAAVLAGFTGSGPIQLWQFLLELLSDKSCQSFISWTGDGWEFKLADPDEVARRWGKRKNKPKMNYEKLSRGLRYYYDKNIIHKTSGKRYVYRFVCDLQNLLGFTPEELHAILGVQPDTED
# Outline: as §1
# SPDEF = molecular target: T9, SPDEF (Homo sapiens, UniProt O95238 1-335)
# T9 sequence: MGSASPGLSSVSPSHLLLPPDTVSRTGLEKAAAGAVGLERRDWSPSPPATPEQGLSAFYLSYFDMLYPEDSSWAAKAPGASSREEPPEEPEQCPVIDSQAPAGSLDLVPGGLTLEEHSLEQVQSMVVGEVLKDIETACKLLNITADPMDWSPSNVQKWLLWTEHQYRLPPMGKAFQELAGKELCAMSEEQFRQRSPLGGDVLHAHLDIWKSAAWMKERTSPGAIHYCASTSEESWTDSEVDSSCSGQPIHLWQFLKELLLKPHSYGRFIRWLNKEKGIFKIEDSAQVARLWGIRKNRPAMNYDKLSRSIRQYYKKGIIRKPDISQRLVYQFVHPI
# Outline: as §1
# ETV7 = molecular target: T10, ETV7 (Homo sapiens, UniProt Q9Y603 1-341)
# T10 sequence: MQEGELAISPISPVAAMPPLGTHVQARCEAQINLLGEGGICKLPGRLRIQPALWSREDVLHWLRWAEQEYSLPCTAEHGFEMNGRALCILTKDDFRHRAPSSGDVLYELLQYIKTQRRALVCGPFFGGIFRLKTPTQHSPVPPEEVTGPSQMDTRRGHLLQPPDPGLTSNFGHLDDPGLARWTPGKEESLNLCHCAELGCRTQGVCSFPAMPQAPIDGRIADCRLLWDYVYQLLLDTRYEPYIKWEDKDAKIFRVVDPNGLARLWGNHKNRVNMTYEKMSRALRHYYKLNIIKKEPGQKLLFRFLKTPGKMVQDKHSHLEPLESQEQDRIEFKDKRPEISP
# Outline: as §1
# ELF5 = molecular target: T11, ELF5 (Homo sapiens, UniProt Q9UKW6-2 1-255)
# T11 sequence: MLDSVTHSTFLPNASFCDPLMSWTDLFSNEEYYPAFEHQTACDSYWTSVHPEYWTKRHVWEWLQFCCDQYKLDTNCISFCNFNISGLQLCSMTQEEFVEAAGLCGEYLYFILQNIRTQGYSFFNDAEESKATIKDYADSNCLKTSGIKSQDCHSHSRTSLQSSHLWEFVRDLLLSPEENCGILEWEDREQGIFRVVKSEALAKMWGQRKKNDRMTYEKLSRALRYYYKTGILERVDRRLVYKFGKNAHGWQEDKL
# Outline: as §1
# ETV3 = molecular target: T12, ETV3 (Homo sapiens, UniProt P41162-2 1-143)
# T12 sequence: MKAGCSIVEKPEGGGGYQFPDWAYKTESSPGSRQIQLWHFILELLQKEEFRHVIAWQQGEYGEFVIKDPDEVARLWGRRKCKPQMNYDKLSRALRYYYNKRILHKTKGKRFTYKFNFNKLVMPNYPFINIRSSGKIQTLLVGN
# Outline: as §1
# ETV6 = ETV6 (Homo sapiens, UniProt P41212 1-452)
# Outline: as §1
# Sequence of ETV1 (P50549 whole entry): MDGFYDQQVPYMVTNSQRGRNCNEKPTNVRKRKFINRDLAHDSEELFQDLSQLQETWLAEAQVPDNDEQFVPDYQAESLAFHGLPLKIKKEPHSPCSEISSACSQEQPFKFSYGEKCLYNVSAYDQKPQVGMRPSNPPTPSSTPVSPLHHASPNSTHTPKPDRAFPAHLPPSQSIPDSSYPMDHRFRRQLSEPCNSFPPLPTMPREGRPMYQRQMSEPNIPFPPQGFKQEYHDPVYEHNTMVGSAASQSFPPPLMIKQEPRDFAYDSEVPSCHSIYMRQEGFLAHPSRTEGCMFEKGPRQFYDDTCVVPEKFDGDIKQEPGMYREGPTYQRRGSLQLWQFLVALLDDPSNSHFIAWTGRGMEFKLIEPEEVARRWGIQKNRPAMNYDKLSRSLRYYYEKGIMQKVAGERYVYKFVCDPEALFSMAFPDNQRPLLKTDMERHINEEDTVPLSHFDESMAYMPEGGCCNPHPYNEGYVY
# Sequence of ETV6 (P41212 whole entry): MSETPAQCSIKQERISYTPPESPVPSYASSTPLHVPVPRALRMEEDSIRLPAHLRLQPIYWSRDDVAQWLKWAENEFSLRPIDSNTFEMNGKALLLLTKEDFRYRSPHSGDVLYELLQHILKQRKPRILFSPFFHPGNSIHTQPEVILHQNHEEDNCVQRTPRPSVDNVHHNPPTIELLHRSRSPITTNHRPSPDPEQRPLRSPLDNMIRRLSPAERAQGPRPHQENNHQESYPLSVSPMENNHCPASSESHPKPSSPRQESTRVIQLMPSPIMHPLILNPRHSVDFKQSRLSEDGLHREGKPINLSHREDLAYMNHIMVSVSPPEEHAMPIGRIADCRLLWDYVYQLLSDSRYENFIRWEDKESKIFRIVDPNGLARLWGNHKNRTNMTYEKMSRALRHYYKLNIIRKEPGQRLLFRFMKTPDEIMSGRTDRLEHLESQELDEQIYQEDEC
# Sequence of ETV5 (P41161 whole entry): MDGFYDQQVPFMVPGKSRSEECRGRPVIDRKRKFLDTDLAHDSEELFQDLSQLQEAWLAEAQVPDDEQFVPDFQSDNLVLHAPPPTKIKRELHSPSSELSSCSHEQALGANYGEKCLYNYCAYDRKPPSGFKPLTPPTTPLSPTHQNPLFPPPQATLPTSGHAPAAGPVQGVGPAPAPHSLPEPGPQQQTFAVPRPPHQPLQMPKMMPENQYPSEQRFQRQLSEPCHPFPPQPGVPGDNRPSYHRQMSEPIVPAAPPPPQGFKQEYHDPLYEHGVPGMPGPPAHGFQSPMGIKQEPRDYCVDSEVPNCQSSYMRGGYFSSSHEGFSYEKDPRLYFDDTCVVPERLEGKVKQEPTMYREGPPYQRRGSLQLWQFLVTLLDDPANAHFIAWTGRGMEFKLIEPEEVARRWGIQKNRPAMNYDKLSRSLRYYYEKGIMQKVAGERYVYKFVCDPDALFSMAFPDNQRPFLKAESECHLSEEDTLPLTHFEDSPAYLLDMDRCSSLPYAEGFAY
# Sequence of ELF4 (Q99607 whole entry): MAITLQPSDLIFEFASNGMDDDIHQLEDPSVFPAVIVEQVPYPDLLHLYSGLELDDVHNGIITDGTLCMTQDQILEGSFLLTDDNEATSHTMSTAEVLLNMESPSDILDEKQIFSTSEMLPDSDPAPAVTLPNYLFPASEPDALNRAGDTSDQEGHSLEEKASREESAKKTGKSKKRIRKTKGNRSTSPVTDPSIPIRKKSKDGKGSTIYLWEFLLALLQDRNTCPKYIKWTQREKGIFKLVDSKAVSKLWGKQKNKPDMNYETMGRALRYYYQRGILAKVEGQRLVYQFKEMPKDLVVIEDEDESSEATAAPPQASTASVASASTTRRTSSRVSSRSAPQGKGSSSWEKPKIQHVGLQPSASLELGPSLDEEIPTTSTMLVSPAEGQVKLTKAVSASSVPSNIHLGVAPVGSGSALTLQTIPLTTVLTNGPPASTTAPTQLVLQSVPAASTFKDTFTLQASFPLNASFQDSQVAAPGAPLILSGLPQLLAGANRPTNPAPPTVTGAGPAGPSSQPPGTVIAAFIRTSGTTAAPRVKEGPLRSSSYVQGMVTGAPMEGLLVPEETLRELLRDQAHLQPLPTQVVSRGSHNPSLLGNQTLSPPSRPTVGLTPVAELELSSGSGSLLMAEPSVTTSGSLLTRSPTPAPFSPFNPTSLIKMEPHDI
Sequence,binding signal (FEV),binding signal (ETV5),binding signal (SPIC),binding signal (ELF4),binding signal (ELK4),binding signal (ETV2),binding signal (ELF3),binding signal (ETV1),binding signal (ERF),binding signal (ETV3L),binding signal (ETS2),binding signal (SPDEF),binding signal (ETV7),binding signal (ELF5),binding signal (ETV3),binding signal (ETV6)
TGCCAC,"1.32 fold enrichment (6-mer frequency, TF over GST control)","1.14 fold enrichment (6-mer frequency, TF over GST control)","1.19 fold enrichment (6-mer frequency, TF over GST control)","1.26 fold enrichment (6-mer frequency, TF over GST control)","1.42 fold enrichment (6-mer frequency, TF over GST control)","1.14 fold enrichment (6-mer frequency, TF over GST control)","1.44 fold enrichment (6-mer frequency, TF over GST control)","1.26 fold enrichment (6-mer frequency, TF over GST control)","1.14 fold enrichment (6-mer frequency, TF over GST control)","1.28 fold enrichment (6-mer frequency, TF over GST control)","1.23 fold enrichment (6-mer frequency, TF over GST control)","1.15 fold enrichment (6-mer frequency, TF over GST control)","1.21 fold enrichment (6-mer frequency, TF over GST control)","1.16 fold enrichment (6-mer frequency, TF over GST control)","1.18 fold enrichment (6-mer frequency, TF over GST control)","1.24 fold enrichment (6-mer frequency, TF over GST control)"
TACCGG,"2.1 fold enrichment (6-mer frequency, TF over GST control)","1.68 fold enrichment (6-mer frequency, TF over GST control)","1.43 fold enrichment (6-mer frequency, TF over GST control)","1.51 fold enrichment (6-mer frequency, TF over GST control)","1.4 fold enrichment (6-mer frequency, TF over GST control)","1.5 fold enrichment (6-mer frequency, TF over GST control)","1.78 fold enrichment (6-mer frequency, TF over GST control)","1.73 fold enrichment (6-mer frequency, TF over GST control)","1.4 fold enrichment (6-mer frequency, TF over GST control)","1.47 fold enrichment (6-mer frequency, TF over GST control)","1.6 fold enrichment (6-mer frequency, TF over GST control)","1.77 fold enrichment (6-mer frequency, TF over GST control)","1.36 fold enrichment (6-mer frequency, TF over GST control)","1.71 fold enrichment (6-mer frequency, TF over GST control)","1.76 fold enrichment (6-mer frequency, TF over GST control)","1.68 fold enrichment (6-mer frequency, TF over GST control)"
AAGTGG,"1.23 fold enrichment (6-mer frequency, TF over GST control)","1.17 fold enrichment (6-mer frequency, TF over GST control)","1.43 fold enrichment (6-mer frequency, TF over GST control)","1.12 fold enrichment (6-mer frequency, TF over GST control)","1.13 fold enrichment (6-mer frequency, TF over GST control)","1.02 fold enrichment (6-mer frequency, TF over GST control)","1.19 fold enrichment (6-mer frequency, TF over GST control)","1.2 fold enrichment (6-mer frequency, TF over GST control)","1.24 fold enrichment (6-mer frequency, TF over GST control)","1.17 fold enrichment (6-mer frequency, TF over GST control)","1.19 fold enrichment (6-mer frequency, TF over GST control)","1.06 fold enrichment (6-mer frequency, TF over GST control)","1.31 fold enrichment (6-mer frequency, TF over GST control)","1.24 fold enrichment (6-mer frequency, TF over GST control)","1.23 fold enrichment (6-mer frequency, TF over GST control)","1.3 fold enrichment (6-mer frequency, TF over GST control)"

# — paper PMC7862700, “An all-to-all approach to the identification of sequence-specific readers for epigenetic DNA modifications on cytosine”
